Test results: the supplement of paper PMC11732987, “Enantioselective OTUD7B fragment discovery through chemoproteomics screening and high-throughput optimisation” (Communications Chemistry, 2025)

Key:
Assay in all cases: log2 ratio of Biotin-Ahx-Ub-VS probe labelling (fragment/DMSO); higher = less target engagement (more negative = stronger competition), active = hit call of the paper (q ≤ 0.05, log2 ratio ≤ -1)
Conditions in all cases: compound concentration: 200 uM; treatment time: 3 h
USP42 = target: T1, USP42 (UniProt Q9H9J4)
T1 sequence (whole entry): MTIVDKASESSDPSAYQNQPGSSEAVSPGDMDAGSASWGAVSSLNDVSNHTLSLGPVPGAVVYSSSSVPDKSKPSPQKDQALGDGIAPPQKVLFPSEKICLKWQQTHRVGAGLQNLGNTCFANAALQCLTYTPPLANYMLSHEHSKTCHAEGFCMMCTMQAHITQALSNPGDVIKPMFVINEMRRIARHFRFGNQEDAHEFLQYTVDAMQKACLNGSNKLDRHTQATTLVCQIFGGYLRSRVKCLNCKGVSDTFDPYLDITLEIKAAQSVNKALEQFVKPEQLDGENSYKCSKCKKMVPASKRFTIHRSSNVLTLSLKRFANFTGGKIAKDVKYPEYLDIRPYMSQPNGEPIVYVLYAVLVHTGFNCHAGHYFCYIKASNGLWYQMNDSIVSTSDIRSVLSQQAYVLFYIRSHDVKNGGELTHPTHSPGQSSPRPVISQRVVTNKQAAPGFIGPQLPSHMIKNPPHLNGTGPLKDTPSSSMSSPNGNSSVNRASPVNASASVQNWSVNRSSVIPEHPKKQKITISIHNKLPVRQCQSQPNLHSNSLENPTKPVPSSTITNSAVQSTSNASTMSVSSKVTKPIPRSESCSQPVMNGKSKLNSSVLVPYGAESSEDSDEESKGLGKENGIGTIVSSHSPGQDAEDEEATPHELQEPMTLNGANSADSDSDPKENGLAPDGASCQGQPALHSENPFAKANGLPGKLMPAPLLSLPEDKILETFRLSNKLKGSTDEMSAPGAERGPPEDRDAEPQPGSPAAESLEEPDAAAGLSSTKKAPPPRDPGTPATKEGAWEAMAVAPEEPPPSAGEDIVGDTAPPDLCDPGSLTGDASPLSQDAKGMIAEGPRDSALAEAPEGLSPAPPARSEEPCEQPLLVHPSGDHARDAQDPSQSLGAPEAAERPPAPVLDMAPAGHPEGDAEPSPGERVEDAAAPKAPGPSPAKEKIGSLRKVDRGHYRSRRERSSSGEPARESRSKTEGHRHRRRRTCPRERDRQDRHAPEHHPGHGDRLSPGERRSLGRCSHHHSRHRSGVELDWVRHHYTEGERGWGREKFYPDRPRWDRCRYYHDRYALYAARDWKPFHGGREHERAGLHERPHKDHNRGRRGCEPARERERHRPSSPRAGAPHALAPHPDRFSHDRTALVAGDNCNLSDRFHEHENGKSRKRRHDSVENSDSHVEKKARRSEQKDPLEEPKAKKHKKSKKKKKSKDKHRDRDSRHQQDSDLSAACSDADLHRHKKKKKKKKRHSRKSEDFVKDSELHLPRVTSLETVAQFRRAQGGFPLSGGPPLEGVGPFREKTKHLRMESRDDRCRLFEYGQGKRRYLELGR
Summary of the method: (§1)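 HEK293T lysate (495 µg per sample, in Tris/CHAPS/IGEPAL buffer with protease inhibitors) was exposed in triplicate for 3 h to fragment at 200 µM or to vehicle, then to Biotin-Ahx-Ub-VS at 0.5 µM final for 1 h. Labelled DUBs were enriched on NeutrAvidin, digested with LysC and trypsin, and analysed by diaPASEF LC-MS/MS. Spectronaut label-free quantities were normalised to the global median, and values are average log2 ratios of fragment over vehicle from an unpaired t-test. Only proteins with ≥2 unique peptides were used.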

USP46 = USP46 (UniProt P62068)
Chain of USP46 (P62068 whole entry): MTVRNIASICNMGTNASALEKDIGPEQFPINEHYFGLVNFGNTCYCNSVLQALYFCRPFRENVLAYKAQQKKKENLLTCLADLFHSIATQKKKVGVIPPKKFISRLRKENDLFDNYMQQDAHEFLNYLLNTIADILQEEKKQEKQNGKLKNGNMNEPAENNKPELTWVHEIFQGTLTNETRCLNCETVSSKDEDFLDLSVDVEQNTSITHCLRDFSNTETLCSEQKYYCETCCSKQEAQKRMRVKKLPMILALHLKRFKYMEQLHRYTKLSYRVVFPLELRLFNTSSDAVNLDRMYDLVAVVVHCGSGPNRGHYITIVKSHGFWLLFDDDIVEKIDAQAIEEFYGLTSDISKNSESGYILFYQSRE
Summary of the method: as §1

USP47 = target: T2, USP47 (UniProt Q96K76)
T2 sequence (whole entry): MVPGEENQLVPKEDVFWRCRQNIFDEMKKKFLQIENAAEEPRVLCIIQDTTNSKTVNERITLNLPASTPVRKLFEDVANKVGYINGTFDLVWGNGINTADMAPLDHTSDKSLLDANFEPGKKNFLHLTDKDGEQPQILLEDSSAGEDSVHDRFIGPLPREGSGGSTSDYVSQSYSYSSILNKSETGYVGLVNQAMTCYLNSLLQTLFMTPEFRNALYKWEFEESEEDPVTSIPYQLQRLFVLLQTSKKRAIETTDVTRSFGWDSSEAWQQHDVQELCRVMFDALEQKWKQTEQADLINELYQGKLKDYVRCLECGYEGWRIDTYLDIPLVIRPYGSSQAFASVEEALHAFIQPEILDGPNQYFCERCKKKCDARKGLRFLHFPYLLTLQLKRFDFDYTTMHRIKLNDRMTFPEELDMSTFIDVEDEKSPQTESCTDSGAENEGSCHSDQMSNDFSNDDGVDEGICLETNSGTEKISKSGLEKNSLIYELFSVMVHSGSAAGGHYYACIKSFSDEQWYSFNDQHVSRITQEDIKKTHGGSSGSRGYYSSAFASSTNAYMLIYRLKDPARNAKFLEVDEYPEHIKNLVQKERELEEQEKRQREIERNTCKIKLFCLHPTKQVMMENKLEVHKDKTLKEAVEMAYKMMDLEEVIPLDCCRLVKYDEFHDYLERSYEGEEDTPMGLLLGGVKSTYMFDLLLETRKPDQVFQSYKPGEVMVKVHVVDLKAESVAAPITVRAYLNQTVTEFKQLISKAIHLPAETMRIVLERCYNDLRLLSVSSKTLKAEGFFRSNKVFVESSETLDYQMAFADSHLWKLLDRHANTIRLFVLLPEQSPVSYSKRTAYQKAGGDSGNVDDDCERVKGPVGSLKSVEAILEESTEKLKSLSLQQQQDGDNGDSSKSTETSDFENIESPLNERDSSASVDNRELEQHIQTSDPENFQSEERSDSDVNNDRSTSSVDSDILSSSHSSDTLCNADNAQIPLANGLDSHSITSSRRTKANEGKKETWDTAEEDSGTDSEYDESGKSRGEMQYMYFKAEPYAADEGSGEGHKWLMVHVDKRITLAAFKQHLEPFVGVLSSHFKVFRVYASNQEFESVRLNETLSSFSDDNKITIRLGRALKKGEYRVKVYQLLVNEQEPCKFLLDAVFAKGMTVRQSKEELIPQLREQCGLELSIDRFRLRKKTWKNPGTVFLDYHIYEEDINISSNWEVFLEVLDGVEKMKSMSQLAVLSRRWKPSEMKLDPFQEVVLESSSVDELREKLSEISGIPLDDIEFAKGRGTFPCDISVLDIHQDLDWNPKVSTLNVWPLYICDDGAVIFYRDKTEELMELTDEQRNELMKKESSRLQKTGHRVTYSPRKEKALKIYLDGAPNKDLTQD
Summary of the method: as §1

USP48 = target: T3, USP48 (UniProt Q86UV5)
T3 sequence (whole entry): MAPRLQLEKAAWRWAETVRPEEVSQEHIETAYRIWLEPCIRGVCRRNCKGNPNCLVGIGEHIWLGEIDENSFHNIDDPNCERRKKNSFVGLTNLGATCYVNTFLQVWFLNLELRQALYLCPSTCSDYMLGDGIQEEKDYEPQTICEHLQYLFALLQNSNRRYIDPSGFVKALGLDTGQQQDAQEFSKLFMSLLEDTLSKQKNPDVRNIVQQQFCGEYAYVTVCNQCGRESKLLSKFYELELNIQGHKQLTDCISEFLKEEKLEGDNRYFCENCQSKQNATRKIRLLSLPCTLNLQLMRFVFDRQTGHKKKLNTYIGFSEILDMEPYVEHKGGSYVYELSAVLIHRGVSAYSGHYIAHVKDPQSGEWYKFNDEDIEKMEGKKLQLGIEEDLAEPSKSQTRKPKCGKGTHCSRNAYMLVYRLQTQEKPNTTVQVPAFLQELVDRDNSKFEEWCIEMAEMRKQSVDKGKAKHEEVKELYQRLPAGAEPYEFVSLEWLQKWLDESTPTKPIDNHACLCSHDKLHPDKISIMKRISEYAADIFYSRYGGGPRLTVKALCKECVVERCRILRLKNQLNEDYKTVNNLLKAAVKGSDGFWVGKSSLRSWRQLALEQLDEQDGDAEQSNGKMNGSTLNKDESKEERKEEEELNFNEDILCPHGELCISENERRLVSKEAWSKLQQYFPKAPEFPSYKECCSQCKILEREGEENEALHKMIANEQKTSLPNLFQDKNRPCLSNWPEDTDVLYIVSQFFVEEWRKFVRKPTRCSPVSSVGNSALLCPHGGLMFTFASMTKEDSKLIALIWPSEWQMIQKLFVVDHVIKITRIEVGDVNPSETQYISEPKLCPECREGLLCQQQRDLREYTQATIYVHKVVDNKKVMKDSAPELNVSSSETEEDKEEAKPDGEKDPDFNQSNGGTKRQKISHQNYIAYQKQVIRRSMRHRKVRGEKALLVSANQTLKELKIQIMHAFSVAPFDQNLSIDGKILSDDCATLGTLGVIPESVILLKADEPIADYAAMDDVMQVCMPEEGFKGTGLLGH
Summary of the method: as §1

USP5 = target: T4, USP5 (UniProt P45974)
T4 sequence (whole entry): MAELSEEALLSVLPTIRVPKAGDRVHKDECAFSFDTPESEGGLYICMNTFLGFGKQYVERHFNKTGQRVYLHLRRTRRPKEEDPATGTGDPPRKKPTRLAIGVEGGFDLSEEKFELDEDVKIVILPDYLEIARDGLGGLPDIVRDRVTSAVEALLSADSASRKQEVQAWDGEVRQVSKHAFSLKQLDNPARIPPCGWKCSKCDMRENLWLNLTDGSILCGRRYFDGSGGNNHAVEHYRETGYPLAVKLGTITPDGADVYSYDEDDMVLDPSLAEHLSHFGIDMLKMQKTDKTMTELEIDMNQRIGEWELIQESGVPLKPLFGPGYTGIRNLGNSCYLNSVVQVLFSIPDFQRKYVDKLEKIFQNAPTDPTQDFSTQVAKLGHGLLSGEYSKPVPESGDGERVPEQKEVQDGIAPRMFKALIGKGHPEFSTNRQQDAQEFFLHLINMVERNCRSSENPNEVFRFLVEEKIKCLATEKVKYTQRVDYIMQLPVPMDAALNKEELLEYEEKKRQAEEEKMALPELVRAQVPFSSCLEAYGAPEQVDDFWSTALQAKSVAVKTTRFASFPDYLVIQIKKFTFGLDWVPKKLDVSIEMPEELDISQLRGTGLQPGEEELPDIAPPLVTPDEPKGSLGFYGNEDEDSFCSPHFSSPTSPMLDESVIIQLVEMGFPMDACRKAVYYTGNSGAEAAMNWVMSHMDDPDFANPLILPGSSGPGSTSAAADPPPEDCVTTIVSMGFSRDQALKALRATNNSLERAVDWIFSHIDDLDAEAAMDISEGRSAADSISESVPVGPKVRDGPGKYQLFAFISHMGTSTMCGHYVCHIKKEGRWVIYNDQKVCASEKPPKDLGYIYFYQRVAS
Summary of the method: as §1

USP54 = USP54 (UniProt Q70EL1)
Chain of USP54 (Q70EL1 whole entry): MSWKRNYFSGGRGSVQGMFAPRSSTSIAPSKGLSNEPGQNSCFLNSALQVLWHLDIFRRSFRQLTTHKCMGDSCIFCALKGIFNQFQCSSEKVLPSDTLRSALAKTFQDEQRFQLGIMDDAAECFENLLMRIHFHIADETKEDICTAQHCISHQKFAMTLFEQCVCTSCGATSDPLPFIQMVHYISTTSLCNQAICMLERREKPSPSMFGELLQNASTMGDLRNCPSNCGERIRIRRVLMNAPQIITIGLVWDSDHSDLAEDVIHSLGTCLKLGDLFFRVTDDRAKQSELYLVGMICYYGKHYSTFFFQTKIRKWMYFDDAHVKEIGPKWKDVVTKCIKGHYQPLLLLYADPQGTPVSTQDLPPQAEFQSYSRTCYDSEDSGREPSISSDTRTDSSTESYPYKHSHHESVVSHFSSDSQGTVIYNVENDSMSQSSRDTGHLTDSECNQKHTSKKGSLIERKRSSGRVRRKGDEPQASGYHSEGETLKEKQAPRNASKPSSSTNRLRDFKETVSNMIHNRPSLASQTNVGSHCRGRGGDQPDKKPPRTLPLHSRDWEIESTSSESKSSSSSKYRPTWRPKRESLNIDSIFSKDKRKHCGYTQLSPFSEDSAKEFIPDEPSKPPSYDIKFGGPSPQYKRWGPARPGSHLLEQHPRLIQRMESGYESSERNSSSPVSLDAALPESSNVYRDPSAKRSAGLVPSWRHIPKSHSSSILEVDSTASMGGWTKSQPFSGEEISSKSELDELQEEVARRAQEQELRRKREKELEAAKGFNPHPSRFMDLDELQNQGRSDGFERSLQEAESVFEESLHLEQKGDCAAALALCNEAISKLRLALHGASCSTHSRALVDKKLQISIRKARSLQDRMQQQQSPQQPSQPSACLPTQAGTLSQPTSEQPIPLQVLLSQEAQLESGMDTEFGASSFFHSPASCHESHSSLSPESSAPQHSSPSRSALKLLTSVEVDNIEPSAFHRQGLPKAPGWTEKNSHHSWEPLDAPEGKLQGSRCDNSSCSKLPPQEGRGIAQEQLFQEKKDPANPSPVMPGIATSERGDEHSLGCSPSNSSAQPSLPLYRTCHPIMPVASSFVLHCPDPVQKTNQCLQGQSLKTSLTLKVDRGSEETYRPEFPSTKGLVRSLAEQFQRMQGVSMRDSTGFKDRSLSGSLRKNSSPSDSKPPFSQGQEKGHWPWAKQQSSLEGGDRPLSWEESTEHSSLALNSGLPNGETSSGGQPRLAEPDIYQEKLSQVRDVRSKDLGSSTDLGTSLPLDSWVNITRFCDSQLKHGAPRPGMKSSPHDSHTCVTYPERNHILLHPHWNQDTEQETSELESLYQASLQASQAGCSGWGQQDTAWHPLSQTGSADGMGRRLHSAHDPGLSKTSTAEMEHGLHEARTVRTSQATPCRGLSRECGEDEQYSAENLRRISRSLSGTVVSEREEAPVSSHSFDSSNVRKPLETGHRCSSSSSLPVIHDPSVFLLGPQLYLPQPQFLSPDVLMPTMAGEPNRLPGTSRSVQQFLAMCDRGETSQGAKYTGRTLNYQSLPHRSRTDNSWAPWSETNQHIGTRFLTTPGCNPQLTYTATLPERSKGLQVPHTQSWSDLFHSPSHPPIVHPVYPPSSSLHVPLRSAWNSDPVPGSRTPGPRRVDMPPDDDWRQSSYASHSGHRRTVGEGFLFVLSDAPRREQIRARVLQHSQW
Summary of the method: as §1

USP7 = USP7 (UniProt Q93009)
Chain of USP7 (Q93009 whole entry, looked up): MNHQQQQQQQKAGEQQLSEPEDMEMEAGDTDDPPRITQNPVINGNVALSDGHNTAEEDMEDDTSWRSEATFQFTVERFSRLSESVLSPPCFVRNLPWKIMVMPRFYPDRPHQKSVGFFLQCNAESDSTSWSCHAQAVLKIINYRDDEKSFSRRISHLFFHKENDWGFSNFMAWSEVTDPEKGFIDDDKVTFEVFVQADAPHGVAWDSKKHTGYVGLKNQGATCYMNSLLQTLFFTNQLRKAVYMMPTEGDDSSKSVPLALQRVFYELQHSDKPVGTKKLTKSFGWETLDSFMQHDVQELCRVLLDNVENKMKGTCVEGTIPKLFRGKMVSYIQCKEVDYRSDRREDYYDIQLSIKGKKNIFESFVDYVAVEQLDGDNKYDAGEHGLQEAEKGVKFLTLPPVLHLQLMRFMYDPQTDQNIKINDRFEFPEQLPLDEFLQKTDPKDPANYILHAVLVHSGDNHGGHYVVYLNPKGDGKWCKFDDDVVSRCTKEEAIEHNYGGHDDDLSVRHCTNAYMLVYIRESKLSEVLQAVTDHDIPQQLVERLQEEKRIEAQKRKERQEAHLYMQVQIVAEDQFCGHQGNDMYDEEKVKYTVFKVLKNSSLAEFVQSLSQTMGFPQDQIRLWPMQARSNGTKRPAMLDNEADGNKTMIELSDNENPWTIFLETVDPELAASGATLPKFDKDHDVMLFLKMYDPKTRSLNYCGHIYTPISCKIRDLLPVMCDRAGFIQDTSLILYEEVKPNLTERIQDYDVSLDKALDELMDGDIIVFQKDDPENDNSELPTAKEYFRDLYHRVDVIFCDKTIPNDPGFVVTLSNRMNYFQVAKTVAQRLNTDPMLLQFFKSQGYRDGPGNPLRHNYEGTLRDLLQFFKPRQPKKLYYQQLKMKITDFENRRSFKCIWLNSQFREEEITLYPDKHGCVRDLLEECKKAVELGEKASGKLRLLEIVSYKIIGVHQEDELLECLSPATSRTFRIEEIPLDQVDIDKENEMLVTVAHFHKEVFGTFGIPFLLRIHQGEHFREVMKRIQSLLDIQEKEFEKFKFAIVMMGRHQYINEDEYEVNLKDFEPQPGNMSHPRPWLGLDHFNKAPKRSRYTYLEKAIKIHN
Summary of the method: as §1

USP8 = target: T5, USP8 (UniProt P40818)
T5 sequence (whole entry): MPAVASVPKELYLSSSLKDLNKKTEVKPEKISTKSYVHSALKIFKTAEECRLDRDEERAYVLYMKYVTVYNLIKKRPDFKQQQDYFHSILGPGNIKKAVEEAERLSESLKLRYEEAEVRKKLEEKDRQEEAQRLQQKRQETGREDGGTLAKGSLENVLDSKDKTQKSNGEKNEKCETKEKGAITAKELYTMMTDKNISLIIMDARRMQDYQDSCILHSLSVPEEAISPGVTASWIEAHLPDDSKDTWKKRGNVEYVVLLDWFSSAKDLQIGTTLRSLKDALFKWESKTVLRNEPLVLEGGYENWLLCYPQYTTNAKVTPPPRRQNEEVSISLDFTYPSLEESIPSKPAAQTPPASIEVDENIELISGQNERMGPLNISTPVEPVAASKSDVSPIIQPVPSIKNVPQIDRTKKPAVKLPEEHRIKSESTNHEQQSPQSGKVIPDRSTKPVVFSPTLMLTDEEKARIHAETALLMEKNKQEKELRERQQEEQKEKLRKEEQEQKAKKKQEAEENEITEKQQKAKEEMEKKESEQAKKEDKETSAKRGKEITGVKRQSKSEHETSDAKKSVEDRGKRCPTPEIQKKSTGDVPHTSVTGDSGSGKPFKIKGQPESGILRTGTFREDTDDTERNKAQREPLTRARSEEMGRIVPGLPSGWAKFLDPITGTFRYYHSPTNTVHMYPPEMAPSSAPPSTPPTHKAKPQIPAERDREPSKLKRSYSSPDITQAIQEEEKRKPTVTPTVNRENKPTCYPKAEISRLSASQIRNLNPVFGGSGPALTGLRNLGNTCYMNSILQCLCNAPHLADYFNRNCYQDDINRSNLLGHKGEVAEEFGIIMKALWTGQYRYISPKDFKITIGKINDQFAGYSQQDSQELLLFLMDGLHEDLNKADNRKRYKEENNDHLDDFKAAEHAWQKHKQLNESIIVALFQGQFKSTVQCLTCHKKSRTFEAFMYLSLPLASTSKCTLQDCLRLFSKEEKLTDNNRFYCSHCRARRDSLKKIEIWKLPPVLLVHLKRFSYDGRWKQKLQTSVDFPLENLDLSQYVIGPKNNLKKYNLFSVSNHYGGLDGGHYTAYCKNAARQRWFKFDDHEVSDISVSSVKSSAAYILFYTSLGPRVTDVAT
Summary of the method: as §1

USP9X = USP9X (UniProt Q93008)
Summary of the method: as §1

UniProt O00487 = target: UniProt O00487
Chain of UniProt O00487 (O00487 whole entry): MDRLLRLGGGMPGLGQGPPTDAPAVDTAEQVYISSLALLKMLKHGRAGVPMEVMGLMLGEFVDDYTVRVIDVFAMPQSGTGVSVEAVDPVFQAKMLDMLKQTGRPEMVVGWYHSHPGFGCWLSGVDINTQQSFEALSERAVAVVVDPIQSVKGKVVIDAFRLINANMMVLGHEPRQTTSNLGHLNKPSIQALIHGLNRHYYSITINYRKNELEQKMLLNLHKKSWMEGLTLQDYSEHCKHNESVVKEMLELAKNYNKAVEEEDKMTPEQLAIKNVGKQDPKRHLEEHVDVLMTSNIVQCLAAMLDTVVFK
Summary of the method: as §1

Measured: log2 ratio of Biotin-Ahx-Ub-VS probe labelling

CN1C(=O)c2ccc(NC(=O)CCl)cc2C1=O
inactive: USP42 0.714 | USP46 -0.152 | USP47 -0.217 | USP48 -0.208 | USP5 -0.508 | USP54 0.112 | USP7 -0.743 | USP8 -0.236 | USP9X -0.202 | UniProt O00487 0.0214
